About 83,000 compounds went through this panel and 20% of them were active in at least one assay; those are over-represented in the sample as a whole.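 The test compound was applied at a single concentration to cells in 96-well plates for 48 hours, and percent growth was recorded.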 A number with no mark means an inactive call. Active and inactive are the calls of the source. How the source made its calls: active means growth percent below 10; inactive means the rest.

Experimental findings from PubChem BioAssay (NCI) are described below.

Test systems include T-47D breast; BT-549 breast; MDA-MB-435 melanoma; SW-620 colon; MCF7 breast; HCT-116 colon; HCC-2998 colon; KM12 colon.
Common to all, as to experiment: NCI-60 one-dose screen, 48 h (100 = growth as untreated, 0 = no growth, -100 = all killed)
Common to all, as to conditions: 10 µM unless noted

With `CCC#CC[C@H]1C/C=C2/C(=O)C=C[C@@H]2C/C=C\CCCC(=O)O1`, the growth in the assay with T-47D breast was 24.1%; with BT-549 breast, 0.46% (active); in the assay with MDA-MB-435 melanoma it was -0.679% (active); with SW-620 colon, 0.0835% (active); in the assay with MCF7 breast it was 18.3%; in the assay on HCT-116 colon, -70.9% (active). In addition, the growth in the assay with HCC-2998 colon was -67% (active); with KM12 colon, -48.8% (active).

`Cc1c(C(=O)NCc2ccccc2)[n+](=O)c2cc(F)ccc2n1[O-]`: the growth was 107% in the assay on T-47D breast; 121% in the assay with BT-549 breast; 93.5% with MDA-MB-435 melanoma; 107% in the assay with SW-620 colon; 97.1% with MCF7 breast; 97.9% in the assay with HCT-116 colon. Moreover, the results for the growth with HCC-2998 colon and in the assay with KM12 colon were 88.4% and 111%, respectively.

As to `O=C(Nc1ccc(F)c(Cl)c1)c1n[nH]c(=O)c2ccccc12`, the growth in the assay on T-47D breast was 81.1%; in the assay with BT-549 breast, 132%; in the assay with MDA-MB-435 melanoma, 93.2%; in the assay with SW-620 colon, 107%; in the assay with MCF7 breast, 60.6%; in the assay with HCT-116 colon, 101%. Also, the growth with HCC-2998 colon was 103%; with KM12 colon, 92.4%.

For the compound `CN(C)c1ccc(-c2ccc(-c3ccc(C(=N)N)cn3)o2)cc1`, the growth was -68.2% (active) in the assay on T-47D breast; -11.8% (active) in the assay with BT-549 breast; -84.2% (active) in the assay with MDA-MB-435 melanoma; -72.6% (active) with SW-620 colon; -38.1% (active) in the assay on MCF7 breast; -62.4% (active) with HCT-116 colon. For the same compound, the growth in the assay on KM12 colon is -97% (active).

`O=[N+]([O-])c1ccc(S(=O)(=O)N2CCN(c3ccnc4cc(Cl)ccc34)CC2)c([N+](=O)[O-])c1`: the growth in the assay on T-47D breast was 60.3%; with BT-549 breast it was 97.6%; in the assay on MDA-MB-435 melanoma it was 98.1%; with SW-620 colon, 40.5%; with MCF7 breast it was 52.7%; with HCT-116 colon it was 77.5%. The growth in the assay with HCC-2998 colon was 106%; in the assay on KM12 colon it was 103%.

As to `Nc1ccc(S(=O)(=O)c2ccc(Cl)cc2)cc1`, the growth was 104% in the assay on T-47D breast; 97.2% in the assay with BT-549 breast; 121% with MDA-MB-435 melanoma; 94.1% in the assay with SW-620 colon; 99.3% in the assay with MCF7 breast; 97.2% in the assay with HCT-116 colon. Also, the growth in the assay on HCC-2998 colon is 102%; in the assay with KM12 colon, 93.4%.

On to `O=C(O)Cc1ccc2c(c1)Cc1cccnc1O2`, for which the growth in the assay on T-47D breast was 89.3%; in the assay with BT-549 breast, 101%; in the assay on MDA-MB-435 melanoma, 103%; in the assay on SW-620 colon it was 106%; with MCF7 breast, 94.6%; in the assay with HCT-116 colon, 100%. Moreover, the growth is 99% in the assay with HCC-2998 colon and 98.7% with KM12 colon.

Regarding `COc1cc(C2C=C(C)N=C3SC=C(C)N32)cc(OC)c1OC` (stereo not given), the growth was 7.98% (active) with T-47D breast; -49.9% (active) in the assay with BT-549 breast; -33.3% (active) in the assay with MDA-MB-435 melanoma; -44.5% (active) with SW-620 colon; -14.8% (active) in the assay on MCF7 breast; -67.5% (active) in the assay on HCT-116 colon. For the same compound, the growth with HCC-2998 colon is -90.5% (active); with KM12 colon it was -77% (active).

For the compound `COc1cc(-c2nc(-c3nc4ccccc4[nH]3)cc3c2[nH]c2ccccc23)cc(OC)c1OC`, the growth in the assay with T-47D breast is 25%; in the assay on BT-549 breast, 27%; in the assay with MDA-MB-435 melanoma, 31.1%; in the assay with SW-620 colon, 56.5%; in the assay on MCF7 breast, 42.6%; with HCT-116 colon, 23%. Besides, the values for the growth with HCC-2998 colon and in the assay with KM12 colon were 57.3% and 18.7%, respectively.

On to `Nc1nc(Cl)c2c(ncn2Cc2ccc(CCl)cc2)n1`, for which the growth in the assay on T-47D breast was 90.2%; in the assay with BT-549 breast, 6.29% (active); with MDA-MB-435 melanoma, 95.5%; with SW-620 colon it was 93.3%; in the assay with MCF7 breast, 72.5%; with HCT-116 colon, 94.2%. For the same compound, the growth with KM12 colon was 94.3%.

As to `Nc1nc(-c2cc3ccccc3o2)cc(=O)c(=O)[nH]1`, the growth in the assay with T-47D breast is 104%; in the assay on BT-549 breast it was 106%; in the assay with MDA-MB-435 melanoma, 105%; in the assay on SW-620 colon, 102%; in the assay with MCF7 breast, 91%; in the assay on HCT-116 colon, 110%. The growth in the assay with KM12 colon is 105%.

Regarding `Nc1c(C(=O)Nc2cccc(C(F)(F)F)c2)sc2nc3c(cc12)CCCCC3`, the growth in the assay on T-47D breast was -11.6% (active); in the assay on BT-549 breast it was 25.2%; in the assay on MDA-MB-435 melanoma, 32.7%; in the assay on SW-620 colon, 58.3%; in the assay with MCF7 breast, 29.5%; in the assay on HCT-116 colon, -7.78% (active). In the assay with KM12 colon, the growth is 35.7%.

Consider `CN=S(=O)(NC(=O)c1ccc(Cl)cc1Cl)c1ccc(Br)s1` (stereo not given), for which the growth with T-47D breast was 95.8%; in the assay on BT-549 breast it was 103%; in the assay with MDA-MB-435 melanoma, 97.6%; in the assay on SW-620 colon, 98.8%; with MCF7 breast it was 101%; in the assay on HCT-116 colon, 102%. Moreover, in the assay on KM12 colon, the growth was 110%.

With `COc1ccc(C2NC3=C(CCCC3)C(C#N)(C#N)C2(C#N)C#N)cc1` (stereo not given), the growth in the assay on T-47D breast is 49.2%; in the assay with BT-549 breast it was 92.9%; in the assay on MDA-MB-435 melanoma, 103%; in the assay with SW-620 colon, 48.2%; in the assay with MCF7 breast, 49.9%; in the assay with HCT-116 colon, 78.7%. For the same compound, the growth in the assay with KM12 colon was 103%.

With `CN(C)C/C=C/C(=O)Nc1cc2c(Nc3ccc(F)c(Cl)c3F)ncnc2cc1OCCOC(F)F`, the growth is -1.23% (active) in the assay on T-47D breast; 5.73% (active) with BT-549 breast; 5.61% (active) in the assay on MDA-MB-435 melanoma; 3.09% (active) in the assay on SW-620 colon; 20% with MCF7 breast; 2.2% (active) with HCT-116 colon. The growth with KM12 colon is 44.6%.

With `COc1cccc(/C=C/c2c(C(=O)O)cccc2[N+](=O)[O-])c1OC`, the growth is 91.2% with T-47D breast; 107% in the assay with BT-549 breast; 101% with MDA-MB-435 melanoma; 99.7% in the assay with SW-620 colon; 95.8% in the assay on MCF7 breast; 97.9% with HCT-116 colon. Moreover, the growth in the assay on KM12 colon is 96.8%.
